Screens as filed in PubChem.
PLK1 PBD inh – inhibitors of human PLK1 polo-box domain binding | 360,000 tested, 2.8% active | Plk1 PBD binding of FITC phosphopeptide, fluorescence polarization | P53350 | Potency, µM, inactives show max response, negative = inhibition, usual class: inhibitors; note: series mostly up to about 57 µM; % is set by controls: 0 for no effect and ±100 for the full control effect; nearly all actives have a fitted effect of over 65% in size
Target sequence (P53350 whole entry, looked up, the tested form may be a part): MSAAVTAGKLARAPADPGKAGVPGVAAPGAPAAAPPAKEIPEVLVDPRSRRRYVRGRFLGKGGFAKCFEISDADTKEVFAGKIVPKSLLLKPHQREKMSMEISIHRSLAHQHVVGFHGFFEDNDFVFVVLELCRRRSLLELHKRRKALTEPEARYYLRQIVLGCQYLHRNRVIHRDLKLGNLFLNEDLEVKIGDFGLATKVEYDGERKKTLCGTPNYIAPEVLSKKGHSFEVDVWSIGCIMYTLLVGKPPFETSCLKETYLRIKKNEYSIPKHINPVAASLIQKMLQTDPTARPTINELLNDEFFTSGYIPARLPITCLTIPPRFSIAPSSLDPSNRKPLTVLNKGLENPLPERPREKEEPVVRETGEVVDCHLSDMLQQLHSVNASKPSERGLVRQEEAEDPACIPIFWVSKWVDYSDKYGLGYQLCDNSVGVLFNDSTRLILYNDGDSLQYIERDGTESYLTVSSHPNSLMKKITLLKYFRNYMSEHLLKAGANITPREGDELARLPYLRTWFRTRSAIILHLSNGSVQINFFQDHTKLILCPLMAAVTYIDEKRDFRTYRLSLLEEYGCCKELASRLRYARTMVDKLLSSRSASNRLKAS
HP1b chromo inh – inhibitors of HP1-beta chromodomain binding to methylated histone tails; AID 540317; AlphaScreen HP1-beta / biotin-H3K9me3 peptide binding; 390,000 tested, 0.56% active; P83916; Potency, µM (top dose mostly 114 µM), inactives show at the highest dose activity change, negative = inhibition, hits mostly inhibitors; note: nearly all actives have a fitted effect of over 70% in size
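Compound inhibition of the preformed complex between 50 nM HP1-beta and 50 nM biotinylated H3K9me3 peptide was read by AlphaScreen. Buffer was PBS pH 7.4 with 0.01% Tween-20. Incubations ran 30 min at room temperature, with 10 ug/mL donor/acceptor beads.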
Sfp PPTase inh – inhibitors of Bacillus subtilis Sfp phosphopantetheinyl transferase. Q9F4F7. Biochemical Sfp PPTase activity, qHTS. Potency, µM, for the others: largest response in the series, negative = inhibition, actives largely listed as inhibitors. 310,000 tested, 3.5% active. AID 1490;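 note: the enzyme is Sfp with the accession as filed and its product quenches rhodamine fluorescence; 0% = enzyme reaction without inhibitor and -100% = no enzyme wells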
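Sfp 15 nM + cpd, 15 min RT; start w/ rhodamine-CoA 5 uM, BHQ-2-YbbR 12.5 uM (final); 50 mM Hepes pH 7.6, 10 mM MgCl2, 0.01% NP-40, 0.01% BSA; read 525/598 nm at 0 and 30 min.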
BAZ2B inh – BAZ2B (human) inhibition; Q9UIF8; AID 504333; 360,000 tested, 4.4% active; AlphaScreen BAZ2B-H3K14Ac peptide displacement; Potency, µM (doses to about 114 µM), inactives show at the top dose activity change, negative = inhibition, most hits filed as inhibitors; note: % is set by controls: 0 for no effect and ±100 for the full control effect; nearly all actives have a fitted effect of over 60% in size
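BAZ2B (50 nM) with biotin-H3(5-23)K14Ac peptide (50 nM) in PBS pH 7.4, 0.01% Tween-20, preformed 30 min, then compound 30 min at room temperature; top concentration 110uM. AlphaScreen streptavidin donor/nickel chelate acceptor beads (10 ug/mL final), 20 min dark, signal read.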
G9a block – blocks human histone lysine methyltransferase G9a; G9a H3K9 monomethylation, AlphaScreen, 2 h; 350,000 tested, 8.8% active; Q96KQ7; Potency, µM (top dose mostly 102 µM), inactives show top-dose activity, negative = inhibition, usual class: inhibitors; note: % is set by controls: 0 for no effect and ±100 for the full control effect; nearly all actives have a fitted effect of over 75% in size
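Chemiluminescent proximity detection of H3K9 monomethylation, read after 10 min bead incubation in the dark. Reaction: 20 nM G9a, 500 nM biotin-H3K9 peptide, 20 uM SAM cofactor, 2 h, room temperature, following 15 min enzyme-compound preincubation.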
JMJD2A Tudor – blocks the human JMJD2A Tudor domain; O75164; AlphaScreen JMJD2A-Tudor / H3K4me3 peptide binding; Potency, µM (titrated, usually from 114 µM), inactives show at the highest dose activity change, negative = inhibition, hits mostly inhibitors; 390,000 tested, 4.4% active; AID 504339; note: % is set by controls: 0 for no effect and ±100 for the full control effect; nearly all actives have a fitted effect of over 50% in size
Active calls of the source: *; [ ] = another dose, or the depositor's remark. Most compounds without a hit are left out; they make up all but 12% or so of the library. Calls come from the whole dose curve; as a rule, active = well fitted curve in the direction sought with a large enough effect; inconclusive = small, poorly fitted or top-dose-only effect, or another doubt; inactive = no such curve, though single readings can be large; an effect the other way counts as inactive or inconclusive. Potency is the fitted concentration of half-maximal effect.

Results for Cc1cc(C)cc(NC(=O)Nc2ccc(N3CCCCC3)cc2)c1 ?
PLK1 PBD inh: 2.5%; HP1b chromo inh: 15.7%; Sfp PPTase inh: 50.1µM*; BAZ2B inh: -27.3%; G9a block: 8.91µM*; JMJD2A Tudor: -21.4%

What do the screens show for `NC(=O)Nn1c(CCC(=O)O)ccc1-c1ccc(Br)cc1`?
PLK1 PBD inh: -23.4%; HP1b chromo inh: 5.1%; Sfp PPTase inh: -28.2%; BAZ2B inh: -30.7%; G9a block: inconclusive; JMJD2A Tudor: inconclusive

Results for CCOC(=O)c1ccccc1NC(=O)CSc1nccn1C ?
PLK1 PBD inh: -8.3%; HP1b chromo inh: 15.6%; Sfp PPTase inh: 8.8%; BAZ2B inh: -2.3%; G9a block: -11.1%[59 µM]; JMJD2A Tudor: 0.0%

Results for COc1ccc(CNc2ccccc2C(=O)NCc2ccccc2)cc1COc1ccc(NC(C)=O)cc1 ?
HP1b chromo inh: 9.9%; JMJD2A Tudor: inconclusive

What do the screens show for `Cn1c(=O)oc2cc(S(=O)(=O)N3CCC(C(=O)NCc4ccccc4Cl)CC3)ccc21`?
PLK1 PBD inh: -4.4%; HP1b chromo inh: 29.1%; Sfp PPTase inh: 18.9%; BAZ2B inh: -19.3%; G9a block: -8.3%; JMJD2A Tudor: -12.5%

How did CCN(Cc1ccccc1)Cc1ccc(OCc2ccccc2)cc1 do in these assays?
PLK1 PBD inh: -2.0%; HP1b chromo inh: -7.5%; Sfp PPTase inh: -27.9%; BAZ2B inh: inconclusive; JMJD2A Tudor: 28.2µM*

How did O=C(CC1C(=O)NCCN1Cc1c(F)cccc1Cl)NC1CCCC1 (stereo not given) do in these assays?
PLK1 PBD inh: -21.7%; HP1b chromo inh: 35.0%; Sfp PPTase inh: 9.4%; BAZ2B inh: 2.7%; G9a block: -1.4%; JMJD2A Tudor: 0.0%

What do the screens show for `CC(=O)OC[C@@H]1CN(Cc2cccc(C(F)(F)F)c2)C[C@H](n2cnc3c(NCc4ccco4)ncnc32)O1`?
PLK1 PBD inh: 6.7%

How did OC(COC(c1ccccc1)c1ccccc1)CN1CCOCC1 (stereo not given) do in these assays?
PLK1 PBD inh: 29.9µM*; HP1b chromo inh: 17.7%; Sfp PPTase inh: 9.5%; BAZ2B inh: 2.9%; G9a block: 0.6%; JMJD2A Tudor: inconclusive

What do the screens show for `CCN(CC)S(=O)(=O)c1cc(OC)ccc1N=Nc1ccc(O)c2ncccc12`?
PLK1 PBD inh: -20.2%; HP1b chromo inh: inconclusive; Sfp PPTase inh: 2.1%; BAZ2B inh: 20µM*; G9a block: 8.91µM*; JMJD2A Tudor: 12.6µM*

How did O=C(CNS(=O)(=O)c1ccc(C(=O)N2CCCCC2)cc1)N1CCCCC1 do in these assays?
PLK1 PBD inh: 29.9µM*; HP1b chromo inh: -6.6%; Sfp PPTase inh: 12.8%; BAZ2B inh: -18.1%; G9a block: -41.6%[12.7 µM]; JMJD2A Tudor: 56.2µM*

Results for CCOC(=O)CC1=C(C(=O)OCC)C(c2cccs2)C(C#N)=C(N)O1 (stereo not given) ?
PLK1 PBD inh: -7.9%; HP1b chromo inh: 20.3%; Sfp PPTase inh: -7.2%; BAZ2B inh: -38.6%; G9a block: -28.6%[59 µM]; JMJD2A Tudor: -8.3%

Results for COc1ccc(-c2nc(CSCC(=O)N3CCN(c4cccc(C)c4)C(C)C3)c(C)o2)cc1OC (stereo not given) ?
PLK1 PBD inh: -6.8%; HP1b chromo inh: -24.5%; Sfp PPTase inh: -28.2%; BAZ2B inh: 44.7µM*; G9a block: 44.7µM*; JMJD2A Tudor: 56.2µM*

What do the screens show for `CCOC(=O)N1CCN(C(=O)C2CCN(CC3CCCCC3)CC2)CC1`?
PLK1 PBD inh: 9.5%; HP1b chromo inh: -14.0%; Sfp PPTase inh: 10.8%; BAZ2B inh: -26.1%; G9a block: 35.5µM*; JMJD2A Tudor: 8.91µM*

What do the screens show for `CC1C/C(=C/c2ccco2)C(=O)/C(=C/c2ccco2)C1` (stereo not given)?
Sfp PPTase inh: inconclusive; BAZ2B inh: 35.5µM*; G9a block: 12.6µM*

Results for Cc1cccnc1NC(=O)CN1C(=O)NC(C)(c2ccc3ccccc3c2)C1=O (stereo not given) ?
PLK1 PBD inh: -2.1%; HP1b chromo inh: 41.7%; BAZ2B inh: -21.4%; G9a block: -30.2%; JMJD2A Tudor: -12.4%
